# Assay outcomes deposited in PubChem BioAssay by University of Pittsburgh Molecular Library Screening Center.
# HIV RNase H inh-1: blocks HIV-1 RNase H cleavage of RNA/DNA duplex | P04585 | AID 565 | inhibition, % at 10 µM | actives 1.9% (n = 65,000) | RT-RNase H RNA/DNA duplex cleavage, fluorescence; in the data active means inhibition above about 50%
# HIV RNase H inh-2: confirmation of HIV-1 reverse transcriptase RNase H inhibitors; inhibition, % at 10 µM; AID 651; actives 39% (n = 1,000); Recombinant RT RNase H, fluorescent RNA/DNA duplex cleavage; shares compounds with HIV RNase H inh-1; in the data active means inhibition above about 48%
# The depositor's hits bear a star. The sample as a whole holds a higher share of hits than the screen did.
SMILES,HIV RNase H inh-1,others
c1cncc(-c2nn3cnnc3s2)c1,3.7,
CCCCCn1c(SCCOCC)nc2c1c(=O)[nH]c(=O)n2C,-13.7,
CSc1nc(-c2ccco2)nn1C(=O)c1ccco1,6.2,
CCN(CC)c1ccc(-c2nn3c(-c4cccnc4)nnc3s2)cc1,-58.4,
Cc1cc(C)cc(OCC(O)CN2C(=O)NC(C)(C)C2=O)c1 (configuration not stated),-6.3,
N#CC1=C(N)SC(N)=C(C#N)C1c1ccnc2ccccc12,64.9*,HIV RNase H inh-2=60.4*
Cc1sc(NC(=O)CSc2nc(N)n(CC(=O)c3ccccc3)n2)c(C#N)c1C,-24.6,
CC1=C(C#N)C(c2ccc3ncccc3c2)C(C#N)=C(C)N1,-10.0,
Cn1c(CNC(=O)Nc2cccc(Cl)c2)nnc1SCc1ccccc1,1.9,
c1cncc(-c2nn3c(Cn4cnc5ccccc54)nnc3s2)c1,96.7*,HIV RNase H inh-2=67.7*
c1ccc2c(c1)nc1n2C2(N3CCOCC3)CCCC2C1N1CCOCC1 (configuration not stated),-16.7,
Cc1c(NC(=O)C(C)OC(=O)CC2Sc3ccccc3NC2=O)c(=O)n(-c2ccccc2)n1C (configuration not stated),0.9,
Cc1cc(=O)cc(C)n1-c1ccccc1N1CCOCC1,-24.1,
O=C(c1ccc(S(=O)(=O)N2CCCCCC2)cc1)N1CCN(c2ccccn2)CC1,-3.0,
COc1cc(C(c2nnnn2C2CCCC2)N2CCc3ccccc3C2)ccc1O (configuration not stated),50.7*,HIV RNase H inh-2=22.2
